# Hits are enriched below; roughly 12% of the tested compounds scored in any of these assays.
# Cycloheximide cs: counter-screen hit for Shiga toxin inhibitors, cycloheximide; cell reporter, cycloheximide protein synthesis inhibition counterscreen; max response, %; actives 12% (n = 300,000); AID 2314; in the data active = max response mostly above about 13%, no sharp cut-off; inactive = mostly below about 14%; also: read at 38.3 µM for the half of the compounds with a filed dose; 0% is about no effect
# MARV entry inh: blocks Marburg virus binding to or entry into cells; Marburg virus pseudotyped entry inhibition, cell reporter; Potency, µM (highest dose often 37.8 µM), without a hit: top-dose activity change, negative = inhibition, hits mostly inhibitors; actives 1.8% (n = 300,000); AID 540276; calls by dose curve; tested in HEK293 cells; also: potency is read from the fitted curve at half-maximal effect; % is scaled to controls: 0 for no effect and ±100 for the full control effect
# Lassa entry inh: Lassa virus entry inhibition. AID 540256. Potency, µM (titrated, usually from 37.9 µM), for the others: top-dose activity change, negative = inhibition, usual class: inhibitors. actives 1.2% (n = 300,000). Lassa virus pseudotype entry inhibition, cell reporter; calls by dose curve; tested in HEK293 cells; also: potency is read from the fitted curve at half-maximal effect; % is scaled to controls: 0 for no effect and ±100 for the full control effect; nearly all actives have a fitted effect of over 50% in size
# Shiga toxin inh: Shiga toxin inhibition. actives 9.2% (n = 290,000). AID 2315. Vero cells, Shiga toxin protein synthesis inhibition reporter. inhibition, % at 38.7 µM; in the data active = inhibition mostly above about 28%, no sharp cut-off; inactive = mostly below about 43%; also: 0% is about no effect
# Numbers without * were called inactive; ? = inconclusive; nt = no result shown; [ ] = dose if it differs, or a comment.
SMILES,Cycloheximide cs,MARV entry inh,Lassa entry inh,Shiga toxin inh
O=C(c1cc2cc3ccc(Cl)cc3nc2o1)N1CCCCCC1,21.5*,?,5.3%[46.1 µM],79.1*
C[C@@H]([C@H](O)c1ccc(O)cc1)N1CCC(Cc2ccccc2)CC1,nt,20.6µM*,nt,nt
CC1CCCN(c2ccc(C(=O)Nc3cccnc3)cc2[N+](=O)[O-])C1 (stereo unspecified),19.6,?,?,48.1*
COc1cc(/C=N/n2nnnc2N)ccc1OCC(N)=O,-2.6,nt,nt,nt
CC(=O)C1CCC2C3CC=C4CC(SC(=N)N)CCC4(C)C3CCC12C (stereo unspecified),nt,11.2µM*,?,nt
O=C(NNC(=O)C1CC=CCC1)c1ccccc1O (stereo unspecified),17.6*,1.3%[46.1 µM],?,24.9
COc1ccc(NC2=Nc3cccc4cccc2c34)cc1OC,9.3,?,-18.2%,-2.9
O=C(c1cccc(Cl)c1)N1CCC(c2nc3c(nnn3Cc3ccc(F)cc3F)c(=O)[nH]2)CC1,nt,-3.2%[46.1 µM],-22.9%[46.1 µM],nt
COc1ccc([C@@H]2[C@@H]3C(=O)N(C(C)(C)C)C(=O)[C@@H]3[C@]3(C)C(=O)N(c4ccc(C(F)(F)F)cc4)C(=O)N23)cc1,20.9*,nt,nt,23.9*
Cc1ccc(C2=NN(C(=O)c3ccco3)C(O)(C(F)(F)F)C2)cc1 (stereo unspecified),13.7*,-2.9%[46.1 µM],-23.9%[46.1 µM],37.1*
Cc1cccc(NC(=O)Nc2cccnc2)c1C,0.3,-2.2%[46.1 µM],7.7%[46.1 µM],27.6
Cc1cc(Cl)c(S(=O)(=O)N2CCN(c3ccccn3)CC2)cc1OCC(=O)NC1CCCCC1,-1.6,nt,nt,-7.0
Cc1cccc(C(=O)Oc2ccc(/C=N/O)cc2)c1,47.7*,?,?,45.0*
COc1cccc(C(=O)NC(=S)Nc2cccnc2)c1,25.9*,-1.4%,14.5%,42.7*
CCOC(=O)C(=O)Nc1ccccc1C(=O)NCc1ccccc1,32.9*,nt,nt,84.7*
COc1ccc(-c2cn(Cc3ccc4c(c3)C(=O)c3ccccc3C4=O)nn2)cc1,6.4,nt,nt,14.0
CC(=O)c1c(C)[nH]c(C(=O)OCC(=O)NCc2cccs2)c1C,nt,-28.5%,-10.6%,nt
Cc1ccc(N2CC(C(=O)Nc3ccc4c(c3)OCCO4)CC2=O)cc1 (stereo unspecified),19.9*,4.2%,-2.2%,43.8*
CCc1ccc(OC(=O)CSc2nnc(-c3ccc(OC)c(OC)c3)o2)cc1,nt,-3.0%[46.1 µM],5.6%[46.1 µM],nt
Cc1ccc(NC2=CC(=O)c3sc(C)nc3C2=O)cc1,-12.7,nt,nt,-7.5
Clc1ccc(-c2nnc(NC3=NCCCCC3)o2)cc1,42.2,1.64µM*,?,55.3
O=C(CCCc1c[nH]c2ccccc12)NCC1COc2ccccc2O1 (stereo unspecified),7.3,?,-12.4%,-15.4
CCc1ccc(-n2nc3ccc(NC(=O)c4cc5ccccc5o4)cc3n2)cc1,nt,-6.3%[46.1 µM],4.5%[46.1 µM],nt
COc1ccc(C(CC(=O)Nc2ccccn2)N2Cc3ccccc3C2=O)cc1 (stereo unspecified),30.3*,12.5%[46.1 µM],27.8%,88.0*
Cc1ccc(C)n1-c1nnc(N2CCCC(C(=O)Nc3ccc(C(C)C)cc3)C2)s1 (stereo unspecified),nt,5.1%[46.1 µM],4.5%[46.1 µM],nt
SMILES,Cycloheximide cs,MARV entry inh,Lassa entry inh,Shiga toxin inh
C/C(=N\NC(=O)C1CCCC1)c1ccc(Cl)cc1Cl,-2.3,2.9%[46.1 µM],-13.8%[46.1 µM],-5.2
O=S(=O)(c1ccc2c(c1)OCCO2)N1CCN(c2nc3ccccc3s2)CC1,-4.1,21.7%,-23.6%,-2.7
CSc1ncccc1C(=O)OCc1c(F)cccc1Cl,21.1*,5.6%[46.1 µM],8.7%,90.9*
CC1SCC(NC(=O)c2ccc(Cl)cc2)CS1 (stereo unspecified),28.9*,14.1%[14.2 µM],?,48.8*
CCN(CC)c1ccc(/C=N/N=C(N)N)c(O)c1,-2.1,nt,nt,-21.7
Cc1ccccc1CNC(=O)Cc1cccs1,43.7*,nt,nt,49.6*
O=C(Nc1ccc(N2CCCCC2)c(Cl)c1)c1ccc(N2CCOCC2)c([N+](=O)[O-])c1,0.4,?,?,-9.2
CC(C)Cc1csc(NC(=O)c2ccc(Cl)cc2)c1C(=O)O,-2.2,?,?,-6.0
O=C(CCS(=O)(=O)c1ccccc1)N1CCCc2ccccc21,19.2*,nt,nt,56.7*
O=C1C(C=NCc2ccncc2)=C(O)c2ccccc21,49.4*,-2.1%,-1.0%,102.5
CCC(=O)CCC(=O)c1ccc2ccccc2c1,55.1*,?,-5.7%,125.2*
CCCCCCOc1ccc(/C(C)=N/NC2=NCCN2)cc1[N+](=O)[O-],17.5,nt,nt,11.4
Cc1c(C(=O)Cc2ccccc2)n(C)c2ccccc12,25.1*,-16.2%,?,26.6
CC(/C=C/C=C/c1ccccc1)=N/NC(=O)C(O)c1ccccc1 (stereo unspecified),10.8,-9.8%[46.1 µM],-10.1%[46.1 µM],36.5
COc1cc(OC)c(Nc2ncnc3onc(-c4cccc(Cl)c4)c23)cc1Cl,nt,2.7%[46.1 µM],16.1%[46.1 µM],nt

# Compound activity deposited in PubChem BioAssay by National Center for Advancing Translational Sciences (NCATS).
